AMA1-RON2 inh: AMA1-RON2 (P. falciparum) interaction inhibition; AID 720542; AlphaScreen AMA1-biotinylated RON2 peptide binding; 0.2% of 360,000 active; Potency, µM (doses to about 58.2 µM), inactives show at the highest dose activity change, negative = inhibition, usual class: inhibitors;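 further: 0% = vehicle wells and -100% = peptide control; nearly all actives have a fitted effect of over 45% in size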
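AMA1 (3D7) with his tag at 25 nM final met compounds first, then biotinylated RON2 peptide at 25 nM; detection used donor plus acceptor beads, 10 µg/mL apiece, read by AlphaScreen after 30 min at room temperature.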
Tb PYK inh: T. brucei pyruvate kinase inhibition; TbPYK enzyme, Kinase-Glo Plus ATP luminescence, 45 min; Potency, µM (series often up to 76.8 µM), for the others: top-dose activity, negative = inhibition, usual class: inhibitors; 0.12% of 410,000 active; AID 624173; further: nearly all actives have a fitted effect of over 50% in size
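Screened from lowest to highest concentration, compounds were pinned into TbPYK/substrate mixtures, and ADP (130 uM final) was added. Plates sat at room temperature for 45 min prior to Kinase-Glo Plus detection by luminescence.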
RE007 growth inh: less growth of the S. pombe RE007 Vpr strain. S. pombe RE007 Vpr strain, BacTiter-Glo ATP luminescence, 24 h. Potency, µM (highest dose often 92.2 µM), without a hit: top-dose activity change, negative = less growth, actives largely listed as inhibitors. 0.21% of 360,000 active. AID 651644; active means well fitted falling curve with a large enough effect; inconclusive means small, poorly fitted or top-dose-only effect; inactive means no such curve, though single readings can be large or run the other way; further: nearly all actives have a fitted effect of over 50% in size
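Fission yeast RE007 carrying one integrated HIV-1 vpr copy, seeded at OD 0.01 in PMG+AL medium with 23 nL pinned compound. Grown 24 h at 30 degrees; viability read by BacTiter-Glo luminescence after 5 min.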
Sm TGR inh: S. mansoni TGR enzyme inhibition. 3% of 360,000 active. purified TGR, DTNB reduction, TNB absorbance 405 nm. Q962Y6. Potency, µM (titrated, usually from 114 µM), for inactives: at the highest dose activity change, negative = inhibition, hits mostly inhibitors; further: nearly all actives have a fitted effect of over 60% in size
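TGR 20 nM + NADPH 100 uM (dispensed conc.), cpd preinc 15 min RT; start with NADPH (500 uM addition) then DTNB (15 mM addition). Kinetic TNB absorbance, 405 nm filter. Four-parameter Hill fit across titration.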
LmPK inh: LmPK (Leishmania mexicana) enzyme inhibition; purified LmPK, Kinase-Glo ATP luminescence, 1 h; Potency, µM (titrated, usually from 57.5 µM), without a hit: top-dose activity change, negative = inhibition, hits mostly inhibitors; 0.37% of 290,000 active; AID 1721
Target sequence (Q27686 whole entry, looked up): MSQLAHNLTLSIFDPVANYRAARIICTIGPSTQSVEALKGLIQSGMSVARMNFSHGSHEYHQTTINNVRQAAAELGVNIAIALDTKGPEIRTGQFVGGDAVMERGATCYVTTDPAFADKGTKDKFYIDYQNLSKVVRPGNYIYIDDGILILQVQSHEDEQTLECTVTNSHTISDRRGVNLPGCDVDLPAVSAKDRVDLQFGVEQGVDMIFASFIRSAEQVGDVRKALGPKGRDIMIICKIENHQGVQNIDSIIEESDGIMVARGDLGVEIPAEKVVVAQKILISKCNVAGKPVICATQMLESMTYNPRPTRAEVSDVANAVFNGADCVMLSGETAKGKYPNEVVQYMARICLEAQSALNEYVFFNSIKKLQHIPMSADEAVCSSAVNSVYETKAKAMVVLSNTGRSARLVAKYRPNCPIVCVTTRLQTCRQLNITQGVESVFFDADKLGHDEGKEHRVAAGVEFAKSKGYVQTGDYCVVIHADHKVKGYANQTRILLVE
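Pyruvate kinase activity monitored as ATP production (luciferase luminescence). Conditions: 0.1 nM enzyme, 0.5 mM PEP, 0.1 mM ADP, 1 h, RT; normalized against uninhibited and no-enzyme wells.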
* = called active by the depositor; u = inconclusive; x = no result given; [ ] = remark or other dose. Rows were chosen to be rich in hits. Some 3.2% of all compounds tested hit in one or more screens of this group. Unless noted, the call rests on the fitted dose curve; in most records, active means well fitted curve in the direction sought with a large enough effect; inconclusive means small, poorly fitted or top-dose-only effect, or another doubt; inactive means no such curve, though single readings can be large; an effect the other way counts as inactive or inconclusive. Unless noted, on the % scale 0 is the no-effect control and ±100 the full control effect; potency means the concentration at half of the fitted maximal effect.

SMILES	AMA1-RON2 inh	Tb PYK inh	RE007 growth inh	Sm TGR inh	LmPK inh
CCC1S/C(=N/N=C/c2ccco2)N(c2ccc(F)cc2)C1=O (stereo not drawn)	-2.8%	-3.1%	-28.8%	-2.3%	3.4%
Cc1cc(-c2n[nH]c(=S)n2/N=C/c2cc([N+](=O)[O-])ccc2Cl)n[nH]1	6.7%[11.6 µM]	3.98µM*	11.4%	-18.5%	15.2%
CCC(C)(C)n1nnnc1CN(Cc1cc2cc(OC)c(OC)cc2[nH]c1=O)C1CCCC1	2.6%	-5.6%	17.7%	25.1µM*	6.7%
O=C1C(Cl)=C(Nc2ccc(O)cc2)C(=O)c2ccccc21	-3.1%	-9.1%	-27.5%	2.24µM*	-7.9%
CCN(CC)CCCC(C)NC(=O)c1cccc(S(=O)(=O)N2CCc3ccccc32)c1 (stereo not drawn)	6.7%	-0.8%	-15.0%	15.8µM*	7.6%
Cc1ccc(-c2nc3nc(C)cc(N4CCN(c5cccc(C)c5C)CC4)n3n2)cc1	x	-2.6%	x	56.2µM*	x
COc1ccc(C2C(C#N)=C(N)N(N(C)C)C3=C2C(=O)CC(C)(C)C3)cc1OC (stereo not drawn)	-8.4%	0.0%	6.8%	4.5%	6.5%
CCSc1ncc(Cl)c(C(=O)Nc2ccc(S(=O)(=O)N3CCC(C)CC3)cc2)n1	x	-0.7%	x	3.5%	x
CCC1Oc2ccccc2N(CC(=O)NCc2ccccc2)C1=O (stereo not drawn)	x	11.9%	x	1.9%	x
Cc1ccc(CNC(=O)c2nc(S(=O)(=O)Cc3ccc(C)cc3)ncc2Cl)cc1	x	-3.4%	x	u	x
CCOc1ccc(S(=O)(=O)N(CC(=O)Nc2ccc3c(c2)OCO3)c2ccccc2)cc1	x	3.3%	x	0.6%	x
Cc1[nH]c2ccccc2c1C(c1ccccn1)N1CCC(C)CC1 (stereo not drawn)	-0.6%	7.8%	-17.6%	u	-0.6%
COc1ccc(NC(=O)c2ccc3c(=O)n4nc(Nc5ccccc5C)sc4nc3c2)cc1Cl	x	1.0%	x	1.6%	x
CCOC(=O)C(CC)Sc1ncnc2sc3c(c12)CCCC3 (stereo not drawn)	x	-3.1%	x	-3.8%	x
Cc1ccc(S(=O)(=O)c2nc(-c3ccco3)oc2SC(C)c2ccccc2)cc1 (stereo not drawn)	x	3.6%	x	u	x
N#C/C(C(N)=O)=c1/ccc2c(c1)N1C3=C(CCCC3)CC3CCCCC31N=2 (stereo not drawn)	u	u	-22.1%	-2.6%	7.94µM*
Brc1cccc(C2Nc3cccc4cccc(c34)N2)c1	-2.2%	-13.2%	36.5%	11.2µM*	-10.1%
Cc1ccc(NC(=O)CN2C(=O)COc3ccc(S(=O)(=O)N4CCCCCC4)cc32)c(C)c1	x	2.2%	x	44.4%	x
O=c1[nH]c(CCl)nc2cc(-c3ccc(F)cc3)sc12	55.7%	-18.2%	-3.4%	11.2µM*	-14.7%
Cc1ccc(NC(=O)Cn2c(=O)nc(-c3ccccc3F)c3cc(Cl)ccc32)c(Br)c1	x	-0.8%	x	0.2%	x
N#Cc1ccc(C(=O)OCCCc2cc3ccccc3c(=O)o2)cc1	3.0%	-0.3%	2.1%	50.1µM*	x
CCSc1ncc(Cl)c(C(=O)Nc2ccc(S(=O)(=O)Nc3ncccn3)cc2)n1	-0.3%	-8.3%	14.0%	-10.1%	-3.6%
C[N+](C)(C)c1ccc(/C=N/Nc2nc(Cl)c(C#N)c(Cl)c2Cl)cc1	23.9%	-11.3%	-19.7%	44.7µM*	-0.5%
COc1ccccc1NC(=S)NC(=O)C1CC1	1.3%	42.6%	0.1%	u	0.5%
CCOc1ccccc1N(C)C(=O)Cn1nc(Cc2ccncc2)c2ccccc2c1=O	x	-2.7%	x	-2.7%	x
SMILES	AMA1-RON2 inh	Tb PYK inh	RE007 growth inh	Sm TGR inh	LmPK inh
COc1ccc(-c2nn(C)c3sc(C(=O)Nc4cccc(F)c4)cc23)cc1OC	x	1.6%	x	5.9%	x
O=C1CS(=O)(=O)C2(C(=O)N(Cc3ccccc3)c3ccccc32)N1c1ccccc1 (stereo not drawn)	x	-0.8%	x	1.5%	x
Cc1cc(=O)[nH]c(N/N=C2/CCCC/C2=C\c2ccccc2)n1	109.0%	-6.2%	-12.1%	22.4µM*	3.3%
COc1ccc(NC(=O)CCn2c(-c3ccc(F)cc3)cc(C(C)=O)c2C)c(OC)c1	x	4.1%[15.4 µM]	x	1.7%	x
O=C1/C(=C/c2ccncc2)CCc2ccccc21	1.1%	u	u	-31.0%	12.6µM*
Fc1ccc(-c2nnc(NC3=NCCCCC3)o2)cc1	-4.3%	u	u	-32.7%	15.8µM*
CCOc1ccc(S(=O)(=O)NCCC(=O)NCCc2ccc(OCC)c(OCC)c2)cc1	6.1%	2.5%	-10.4%	3.16µM*	x
Cc1cc(O)c(Oc2cc(C)cc(O)c2O)c(O)c1	4.47µM*	-23.3%	3.4%	u	-7.7%
Cn1cccc1/C=N/N1CCN(Cc2cccc3ccccc23)CC1	20µM*	u	-5.3%	u	-8.3%
COc1ccc(CNC(=O)CC2C(=O)NCCN2CC(C)(C)C)c(OC)c1 (stereo not drawn)	-4.2%	2.3%	0.0%	-19.7%	1.9%
CCOC(=O)c1c(O)c(O)c(C(=O)OCC)n1-c1ccccc1	u	-10.4%	-12.2%	39.8µM*	0.6%
O=c1/c(=C\c2cc([N+](=O)[O-])cc([N+](=O)[O-])c2O)sc2nc3ccccc3n12	-12.8%	28.2µM*	1.4%	-2.3%	-3.8%
O=C1C(Cl)=C(NCCN2CCCCC2)C(=O)c2ccccc21	-20.4%	1.9%	-26.3%	22.4µM*	-7.2%
NC[C@@H]1O[C@H](C23CC4CC(CC(C4)C2)C3)Cc2c1ccc(O)c2O	2.1%	2.9%	-4.5%[18.4 µM]	7.94µM*	-7.3%
CC1(C)CC(Nc2ccc(Nc3ccccc3)cc2)CC(C)(C)N1	-23.3%	-22.2%	x	6.31µM*	0.7%
COc1cccc(CCNC(=O)c2cnc3sc(N4CCCCCC4)nn3c2=O)c1	x	-7.0%	x	6.8%	x
Cc1ccc(NC(=O)c2nc(S(=O)(=O)Cc3ccc(F)cc3)ncc2Cl)cc1C	x	0.8%	x	u	x
CCN1/C(=C/c2ccc3ccccc3[n+]2CCCS(=O)(=O)[O-])C=Cc2cc(C)ccc21	-10.0%	u	-25.8%	-1.1%	-8.4%
CCOc1ccccc1CNC(=O)c1cnc2sc(N3CCOCC3)nn2c1=O	x	-7.1%	x	0.8%	x
COc1ccc(N2C(=O)C3C4C=CC(CC4)C3C2=O)c([N+](=O)[O-])c1 (stereo not drawn)	-9.5%	3.8%	-1.6%	2.7%	-2.6%
O=C1C2CC=C(Cl)CC2C(=O)N1CN(Cc1ccco1)CN1C(=O)C2CC=C(Cl)CC2C1=O (stereo not drawn)	-1.9%	-14.2%	2.4%	50.1µM*	3.2%
CCCCN(CC)Cc1ccc(CNC(=O)Nc2ccccc2)o1	0.3%	-19.5%	5.5%	18.6%	-2.9%
CC1(C)CC(=O)C2=C(C1)N(c1cccc(O)c1)C1=C(C2)C(=O)CC(C)(C)C1	35.7%	-5.9%	5.3%	31.6µM*	-7.1%
Cc1nc2ccccc2c(=O)n1/N=C/c1ccc(O)c(O)c1O	u	-26.1%	x	44.7µM*	3.3%

High-throughput results: PubChem BioAssay, National Center for Advancing Translational Sciences (NCATS)
